Bioassay records from PubChem.
FPR ligand = human FPR ligand, with FPRL1 counter-screen. P21462. FPR-expressing cells, fluorescent ligand binding, flow cytometry. 24,000 tested, 0.74% active. AID 440. inhibition, % (test concentration not listed);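 further: 0% = buffer wells and 100% = receptor blocker peptide wells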
Target sequence (P21462 whole entry, looked up): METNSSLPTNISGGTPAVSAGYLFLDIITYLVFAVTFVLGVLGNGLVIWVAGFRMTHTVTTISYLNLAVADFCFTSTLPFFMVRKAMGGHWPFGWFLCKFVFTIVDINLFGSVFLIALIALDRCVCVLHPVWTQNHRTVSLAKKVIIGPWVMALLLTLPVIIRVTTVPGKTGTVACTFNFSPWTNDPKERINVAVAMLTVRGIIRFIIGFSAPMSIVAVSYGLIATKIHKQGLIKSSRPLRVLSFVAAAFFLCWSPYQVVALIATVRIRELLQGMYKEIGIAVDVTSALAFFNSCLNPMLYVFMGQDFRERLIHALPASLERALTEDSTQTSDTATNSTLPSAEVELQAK
FPRL1 ligand = human FPRL1 ligand, with FPR counter-screen | inhibition, % (no concentration beside the values) | AID 441 | P25090 | 24,000 tested, 0.3% active | FPRL1-expressing cells, fluorescent ligand binding inhibition, flow cytometry;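 further: 0% = buffer alone and 100% = receptor blocker peptide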
QS inhibitor = inhibitors of bacterial quorum sensing in S. aureus | inhibition, % at 2 µM | 24,000 tested, 0.3% active | S. aureus RN6390 RNAIII-GFP reporter, AIP-induced, flow cytometry 3 h | AID 527;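 active means share of bacteria positive for the green fluorescent reporter and its mean brightness both inhibited by 50% or more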;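 further: 0% = AIP-stimulated control and 100% = unstimulated bacteria without AIP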
* = called active by the depositor; / = no result shown. This is a sample that favours compounds with a hit; in the whole collection about 0.96% have one here. Unless noted, no stated cut-off is given here; in the data, active means inhibition above about 30%; inconclusive means no clear call, values can overlap the other calls; inactive means below that.

SMILES	FPR ligand	FPRL1 ligand	QS inhibitor
CC(C)c1ccc(-c2nc(N3CCCCC3)[nH]c(=O)c2C#N)cc1	-27	-6	0
CCc1ccc(NC(=O)c2cc(C)on2)cc1	-2	-2	-4
CC1=Nn2c(nnc2-c2ccccn2)SC1	3	5	-2
COc1ccc(/C(O)=C2/C(=O)C(=O)N(CCN3CCOCC3)C2c2ccc(C)cc2)cc1 (configuration not stated)	26	31*	/
CCOC(=O)N1CCN(C(=O)c2ccc3c(=O)n4c(nc3c2)CCCCC4)CC1	-3	-4	-4
COCCCN1C(=O)C(O)=C(C(=O)c2ccco2)C1c1ccc(Br)cc1 (configuration not stated)	48*	-4	-1
Fc1ccc(-c2nnc3ccc(N4CCc5ccccc5C4)nn23)cc1	7	-8	69*
CCCCCCNC(=O)Cc1c(O)c2ccccc2[nH]c1=O	-2	-1	0
COc1ccc(C)cc1NC(=O)C1CCCCC1C(=O)O (configuration not stated)	32*	26	/
COc1ccc(OC)c(C2C(C(=O)c3cccs3)=C(O)C(=O)N2c2cc(C)on2)c1 (configuration not stated)	56*	0	/
CC(CN1CCN(C)CC1)OC(=O)c1ccc(Cl)cc1Cl (configuration not stated)	-3	-5	0
COC(=O)c1[nH]c(C)c(/C(O)=C2\C(=O)C(=O)N(CCCN3CCOCC3)C2c2ccccn2)c1C (configuration not stated)	38*	-2	-1
O=C(NCC(=O)N1CCC(N2CCCCC2)CC1)C1CCCCC1	-2	3	-4
CC(=O)Nc1nc(C)c(-c2csc(Nc3ccc(O)cc3)n2)s1	-6	-7	0
CC1CCN(c2nc(-c3ccccc3)c(C#N)c(=O)[nH]2)CC1	35*	1	3
O=C(O)CCc1cc(I)c(Oc2ccc(O)c(I)c2)c(I)c1	17	-2	88*
COC(=O)C1=C(N)Oc2cc(C)n(Cc3cccnc3)c(=O)c2C1c1ccc(OC)c(OC)c1 (configuration not stated)	3	0	-8
Cc1ccc(-c2nnn(CC(=O)N(CC(=O)NC3CCCCC3)c3cnc4ccccc4c3)n2)o1	1	-3	8
COc1cccc(Oc2cnc(N)nc2-c2ccc(OC)cc2O)c1	4	0	62*
O=C(C1=C(O)C(=O)N(Cc2ccco2)C1c1cccnc1)c1cc2ccccc2o1 (configuration not stated)	6	-3	/
CCOC(=O)CSc1nnc(CNC(=O)c2ccc(OC)c(OC)c2)n1C	0	1	-2
COc1ccccc1-n1c(CNC(=O)c2ccco2)nnc1SCC(=O)Nc1cc(C)ccc1C	-2	-1	-2
O=C(Nc1ccc(S(=O)(=O)N2CCCCCC2)cc1)c1ccco1	1	-2	0
Cc1ccc2[nH]c(=O)c(CN(CCN3CCOCC3)C(=O)Nc3ccc(F)cc3)cc2c1	/	/	-2
CCCn1c(=S)[nH]c2cc(C(=O)N3CCN(c4ccccc4OC)CC3)ccc2c1=O	5	-1	66*
SMILES	FPR ligand	FPRL1 ligand	QS inhibitor
N[C@@H](Cc1cc(I)c(Oc2ccc(O)c(I)c2)c(I)c1)C(=O)O	14	-4	21
Cc1nnc(N2C(=O)C(O)=C(C(=O)c3ccco3)C2c2ccc(F)cc2)s1 (configuration not stated)	2	1	-1
COCCN1C(=O)C(O)=C(C(=O)c2cccs2)C1c1ccccc1 (configuration not stated)	60*	-5	/
CCc1cccc(NC(=O)Nc2cccs2)c1	5	11	5
COc1cc2nc(SCC(=O)NCc3ccco3)n(Cc3ccc(Cl)cc3)c(=O)c2cc1OC	-1	-2	9
CC(C)c1ccc(NC(=O)CCNS(=O)(=O)c2cccc3nonc23)cc1	0	-4	3
COc1cccc(-c2nc(CS(=O)(=O)CC(=O)NCCC(C)C)c(C)o2)c1	34*	2	-2
CCN1C(=O)CC(C(=O)Nc2ccc(F)cc2)SC1=Nc1ccc2c(c1)OCO2 (configuration not stated)	-14	-4	2
COc1ccc(-c2cn3cccnc3n2)cc1NC(=O)C1CCCC1	2	74*	0
CCOC(=O)Nc1cc(OCC)c(NC(=O)C2CC2)cc1OCC	-4	-3	-1
CCOC(=O)Cn1nc(-c2ccc(Cl)cc2)cc1N	-2	-6	1
CCC(C)NC(=O)CC1Oc2ccc(Cl)cc2NC1=O (configuration not stated)	-3	0	4
O=c1c(O)c(-c2ccc(O)cc2O)oc2cc(O)cc(O)c12	4	-8	-3
C=C(C)COc1ccc(-c2nc(N)ncc2-c2ccc(OC)cc2)c(O)c1	-4	0	14
CC(C)OC(=O)c1nnn(-c2nonc2N)c1CN1CCc2ccccc2C1	43*	-10	-1
CCOCCCNC(=O)C(NC(=O)c1cnccn1)c1ccc(OC)cc1 (configuration not stated)	23	25	-1
CCOC(=O)c1nnn(-c2nonc2N)c1CN1CCc2ccccc2C1	8	0	3
O=C(c1ccccc1)c1c[nH]c2cc3c(cc2c1=O)OCO3	-2	1	-3
CC(=O)SCC(=O)N=c1sc2cc(F)ccc2n1C	56*	34*	-1
NC(=O)C1(N2CCCCC2)CCN(Cc2ccccc2Cl)CC1	1	-2	0
COc1ccc(OC)c(CCNC(=O)Cn2sc3nc(C)cc(C)c3c2=O)c1	-15	4	5
COc1ccc(C2C(C(=O)c3ccco3)=C(O)C(=O)N2Cc2cccnc2)cc1OC (configuration not stated)	38*	28	/
Oc1c(Cl)cc(Cl)c2c1NCCC2	-8	4	0
COc1ccc(-c2cc(C(F)(F)F)nc(SCCC(=O)N3CCOCC3)n2)cc1	1	3	0
CCN(CC)CCCN1C(=O)C(O)=C(C(C)=O)C1c1cccc(OC)c1 (configuration not stated)	2	0	-8
SMILES	FPR ligand	FPRL1 ligand	QS inhibitor
COC(=O)C1=C(C)NC(C)=C(C(=O)OC)C1C(=O)OC1CCCCC1=O (configuration not stated)	9	6	-1
CCOC(=O)Cc1c(C)nc2c(-c3ccccc3)c(C)[nH]n2c1=O	-15	6	/
COc1ccc(-c2cn3cccnc3n2)cc1NC(=O)C1CC1	-4	76*	-3
Cc1nc(C)c(C(=O)C2=C(O)C(=O)N(CCCn3ccnc3)C2c2ccccc2)s1 (configuration not stated)	1	4	0
Nc1nc(Cn2nnc(-c3ccccc3F)n2)nc(N2CCOCC2)n1	0	6	0
O=S(=O)(Nc1cccc2ncccc12)c1cccs1	13	39*	-4
CCOC(=O)N1CCN(C(=O)c2ccc3c(=O)n(Cc4ccccc4)c(=S)[nH]c3c2)CC1	3	1	-2
O=C(NCc1ccc2c(c1)OCO2)C1CC(=O)N(C2CCCCCC2)C1 (configuration not stated)	2	-1	1
O=S(=O)(NCCc1ccccn1)c1cccs1	0	4	-1
